Data on 14 compounds can be found in PubChem BioAssay.

The source made the active and inactive calls. Unless noted, how the calls were made is not given here.

Experiment [1] in a line: liver-stage malaria parasite load reduction – cell-based, known kinase inhibitor set, luminescence, hepatoma host viability (AID 624392).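 Further: infected cells incubated roughly two days before readout.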 Particulars: Plasmodium liver stage in hepatoma cells, luciferase luminescence, concentration not given here; liver cell % of control: measured here: host liver cell viability; parasite % of control: stronger effect = lower value.
Experiment [2] can be described thus: altered dexamethasone sensitivity, NF-kB reporter, cell-based, luciferase, IL-1B stimulus (AID 624486).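 On percent of negative control (+Dex): 100% = mean signal of vehicle control wells on the plate.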 Particulars: IL-1B + dexamethasone, luminescence; percent of negative control (+Dex): actives lie on both sides, concentration not given here; z-score: measured here: IL-1B alone, no Dex.
Experiment [3] can be described thus: C. elegans survival during P. aeruginosa infection – whole organism (AID 651566).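 Further: tested at 14 µM; sign flipped so higher z means a lower ratio.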 Particulars: C. elegans killed by P. aeruginosa, survival ratio.
Experiment [4] is described as follows: pro-inflammatory signaling induction in mouse macrophages – cell-based, murine, luminescence (AID 652131). Particulars: murine macrophage pro-inflammatory reporter, stronger effect = higher value.
The target in experiment [5] is Cellular tumor antigen p53 (Homo sapiens) (UniProt P04637). The experiment can be described thus: GFP-p53 level modulators in HPV16+ cells – imaging, known kinase inhibitor set, EGFP/DsRed ratio (AID 1053116).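 Further: cells exposed to compounds for 24 h at 37 °C before reading.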 Particulars: GFP-p53 stability, stronger effect = higher value; EGFP object count: measured here: GFP-p53 positive objects count.
Experiment [6] is described as follows: inducers of IRF3 signaling, differentiated THP-1 – cell-based, PMA-stimulated THP-1, luminescence (AID 1053176). Conditions: PMA-differentiated THP-1, IRF3 reporter luminescence; stronger effect = higher value.
Experiment [7] is described as follows: MELAS cybrid and Rieske KO viability enhancers – cell-based, MELAS cybrids, Rieske KO mouse fibroblasts, CellTiter-Glo, primary screen (AID 1508586;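 active means mean z-score across replicates of 1.96 or higher in either the MELAS or the Rieske mutant cell line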;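 further: z relative to plate mean and SD of compound and empty wells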). Particulars: low glucose. (In general: ATP-based viability assays read luminescence as a measure of living cells.)
[8] abbreviates: MELAS cybrid survival, CellTiter-Glo 48 h, stronger effect = higher value.
The mark [9] stands for this setting: Rieske KO mouse fibroblast survival, CellTiter-Glo 72 h.

Chain of Cellular tumor antigen p53 (Homo sapiens) (P04637 whole entry, looked up): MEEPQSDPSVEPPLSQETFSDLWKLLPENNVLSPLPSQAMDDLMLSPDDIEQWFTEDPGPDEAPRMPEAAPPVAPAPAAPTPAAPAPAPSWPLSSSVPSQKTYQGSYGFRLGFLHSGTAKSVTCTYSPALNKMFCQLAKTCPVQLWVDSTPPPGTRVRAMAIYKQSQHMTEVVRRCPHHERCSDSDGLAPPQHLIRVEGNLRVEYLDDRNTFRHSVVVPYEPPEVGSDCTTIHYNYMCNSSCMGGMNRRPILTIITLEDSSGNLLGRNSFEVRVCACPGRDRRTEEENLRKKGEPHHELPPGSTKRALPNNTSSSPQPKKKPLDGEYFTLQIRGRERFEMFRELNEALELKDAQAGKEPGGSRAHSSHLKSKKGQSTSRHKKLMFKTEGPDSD

In experiment [1], `O=C(O[C@H]1CN[C@H](C#Cc2cc3ncnc(Nc4ccc5c(cnn5Cc5ccccc5)c4)c3s2)C1)N1CCOCC1` showed a liver cell % of control of 118%. In addition, the parasite % of control in experiment [1] is 137% (inactive). In experiment [2], the percent of negative control (+Dex) is 58% (inactive). For the same compound, the z-score in experiment [2] was -2.13; in experiment [3] it was 1.08 (inactive); in experiment [4], -0.862 (inactive); in experiment [7] (setting [8]) it was 0.875 (inactive); in experiment [7] (setting [9]), -0.356. Moreover, in experiment [5], the EGFP object count was found to be 3. For the same compound, the EGFP/DsRed ratio in experiment [5] was 0.0849 (inactive). Also, in experiment [6], the fraction signal was -0.0115 (inactive).
For the compound `NC(=O)c1sc(-n2cnc3cc(C(F)(F)F)ccc32)cc1OCc1ccccc1Br`, the liver cell % of control in experiment [1] turned out to be 109%. Moreover, the parasite % of control in experiment [1] was 113% (inactive). Further, in experiment [2], the percent of negative control (+Dex) was 94.5% (inactive). Further, the z-score in experiment [2] is 0.595; in experiment [3], 0.64 (inactive); in experiment [4], -0.704 (inactive); in experiment [7] (setting [8]), 0.066 (inactive); in experiment [7] (setting [9]) it was -0.5. In addition, the EGFP object count in experiment [5] was determined as 10.5. Besides, the EGFP/DsRed ratio in experiment [5] is 0.407 (inactive). The fraction signal in experiment [6] was -0.0005 (inactive).
For the compound `COc1cccc(-n2ncc3c(N/N=C/c4ccncc4)ncnc32)c1`, the liver cell % of control in experiment [1] is 106%. In addition, the parasite % of control in experiment [1] was 21.2% (inactive). The percent of negative control (+Dex) in experiment [2] is 156% (active). In addition, the z-score in experiment [2] is 0.175; in experiment [3], 0.485 (inactive); in experiment [4] it was 0.337 (inactive); in experiment [7] (setting [8]), -0.213 (inactive); in experiment [7] (setting [9]) it was 0.531. The EGFP object count in experiment [5] amounted to 14. Besides, the EGFP/DsRed ratio in experiment [5] is 0.38 (inactive). Also, the fraction signal in experiment [6] is 0.0245 (inactive).
In turn, `COc1ccc2c(-c3ccnc(Nc4cccc(OC(F)(F)F)c4)n3)cnn2n1` gave a liver cell % of control in experiment [1] of 77.9%. Besides, the parasite % of control in experiment [1] was 166% (inactive). The percent of negative control (+Dex) in experiment [2] is 91% (inactive). For the same compound, the z-score in experiment [2] was -0.08; in experiment [3] it was -0.6 (inactive); in experiment [4], -0.916 (inactive); in experiment [7] (setting [8]) it was 0.611 (inactive); in experiment [7] (setting [9]), -0.245. In addition, the EGFP object count in experiment [5] amounted to 5.5. Also, the EGFP/DsRed ratio in experiment [5] was 0.0552 (inactive). The fraction signal in experiment [6] is -0.005 (inactive).
In experiment [1], `COc1ccc2cc(-c3c(-c4ccncc4)nc(-c4ccc(S(C)=O)cc4C)n3C)ccc2c1` (centres undefined) showed a liver cell % of control of 94.7%. In addition, the parasite % of control in experiment [1] is 66.8% (inactive). The percent of negative control (+Dex) in experiment [2] was 94% (inactive). Further, the z-score was 0.56 in experiment [2]; 0.7 (inactive) in experiment [3]; 0.465 (inactive) in experiment [4]; 0.0666 (inactive) in experiment [7] (setting [8]); -0.0858 in experiment [7] (setting [9]). Moreover, the EGFP object count in experiment [5] is 2.5. Also, the EGFP/DsRed ratio in experiment [5] was 0.206 (inactive). Besides, the fraction signal in experiment [6] is -0.007 (inactive).
In experiment [1], `COc1cc2c(cc1Nc1nc(N3CCc4ccccc43)c3cc[nH]c3n1)N(C(=O)CN(C)C)CC2` displayed a liver cell % of control of 75%. The parasite % of control in experiment [1] is 160% (inactive). Besides, the percent of negative control (+Dex) in experiment [2] was 104% (inactive). The z-score was 0.675 in experiment [2]; 0.56 (inactive) in experiment [3]; 0.168 (inactive) in experiment [4]; -0.598 in experiment [7] (setting [8]); 2.39 in experiment [7] (setting [9]). In experiment [5], the EGFP object count amounted to 16.5. The EGFP/DsRed ratio in experiment [5] was 1.27 (inactive). Besides, the fraction signal in experiment [6] is -0.0105 (inactive).
In experiment [1], `COc1cccc(-n2nc(C)c3c(N/N=C(\C)c4ccncc4)ncnc32)c1` showed a liver cell % of control of 114%. Further, the parasite % of control in experiment [1] was 124% (inactive). Further, in experiment [2], the percent of negative control (+Dex) was 100% (inactive). The z-score is 0.765 in experiment [2]; 0.74 (inactive) in experiment [3]; -0.201 (inactive) in experiment [4]; -0.775 (inactive) in experiment [7] (setting [8]); -0.494 in experiment [7] (setting [9]). For the same compound, the EGFP object count in experiment [5] came to 2. Moreover, the EGFP/DsRed ratio in experiment [5] is 0.0826 (inactive). Moreover, the fraction signal in experiment [6] was -0.0005 (inactive).
Compound `COc1cccc(-n2ncc3c(N/N=C/c4ccc(C(=O)NCCN(C)C)cc4)ncnc32)c1` had a liver cell % of control in experiment [1] of 77.1%. In addition, the parasite % of control in experiment [1] is 68.4% (inactive). Besides, the percent of negative control (+Dex) in experiment [2] is 104% (inactive). The z-score in experiment [2] is 0.67; in experiment [3] it was -0.295 (inactive); in experiment [4], 0.961 (inactive); in experiment [7] (setting [8]) it was -0.557 (inactive); in experiment [7] (setting [9]) it was 0.745. Further, the EGFP object count in experiment [5] was determined as 7. In addition, in experiment [5], the EGFP/DsRed ratio was 0.117 (inactive). In addition, the fraction signal in experiment [6] is -0.0045 (inactive).
As to `CCc1nn2ncccc2c1-c1ccnc(NC2CC2)n1`, in experiment [1], the liver cell % of control was determined as 131%. For the same compound, the parasite % of control in experiment [1] is 61.2% (inactive). The percent of negative control (+Dex) in experiment [2] was 102% (inactive). The z-score is -0.225 in experiment [2]; 0.555 (inactive) in experiment [3]; -0.174 (inactive) in experiment [4]; -0.448 (inactive) in experiment [7] (setting [8]); -0.208 in experiment [7] (setting [9]). For the same compound, in experiment [5], the EGFP object count turned out to be 3.5. Further, in experiment [5], the EGFP/DsRed ratio was 0.117 (inactive). Also, the fraction signal in experiment [6] is 0.007 (inactive).
In experiment [1], `CNC(=O)c1cncc(/C=C/c2c(C)cccc2C)c1` returned a liver cell % of control of 106%. Also, in experiment [1], the parasite % of control is 86.6% (inactive). In addition, the percent of negative control (+Dex) in experiment [2] was 91.5% (inactive). Moreover, the z-score was 0.11 in experiment [2]; 0.025 (inactive) in experiment [3]; -0.466 (inactive) in experiment [4]; 1.23 (inactive) in experiment [7] (setting [8]); 0.0124 in experiment [7] (setting [9]). The EGFP object count in experiment [5] was found to be 4. The EGFP/DsRed ratio in experiment [5] is 0.149 (inactive). Besides, in experiment [6], the fraction signal is 0.0135 (inactive).
In experiment [1], `CN(C)C(=O)O[C@H]1CN[C@H](C#Cc2cc3ncnc(Nc4ccc(OCc5cccc(F)c5)c(Cl)c4)c3s2)C1` gave a liver cell % of control of 97.6%. Moreover, the parasite % of control in experiment [1] is 127% (inactive). The percent of negative control (+Dex) in experiment [2] is 92% (inactive). Besides, the z-score in experiment [2] was -0.215; in experiment [3], 0.225 (inactive); in experiment [4], -0.738 (inactive); in experiment [7] (setting [8]), -0.153 (inactive); in experiment [7] (setting [9]) it was -0.193. Moreover, the EGFP object count in experiment [5] is 2. In experiment [5], the EGFP/DsRed ratio is 0.131 (inactive). For the same compound, the fraction signal in experiment [6] was 0.001 (inactive).
Take `CCS(=O)(=O)c1ccc(OC)c(Nc2ncc(-c3cccc(-c4ccccc4F)c3)o2)c1`: in experiment [1], the liver cell % of control is 111%. The parasite % of control in experiment [1] is 98.4% (inactive). Moreover, in experiment [2], the percent of negative control (+Dex) is 88% (inactive). For the same compound, the z-score was 0.785 in experiment [2]; -0.07 (inactive) in experiment [3]; -0.851 (inactive) in experiment [4]; 2.02 (active) in experiment [7] (setting [8]); -0.444 in experiment [7] (setting [9]). Moreover, the EGFP object count in experiment [5] came to 3.5. Moreover, the EGFP/DsRed ratio in experiment [5] is 0.511 (inactive). Besides, the fraction signal in experiment [6] was 0.0015 (inactive).
`Nc1ncnc2occ(-c3ccc(NC(=O)Nc4cccc(C(F)(F)F)c4)cc3)c12` displayed a liver cell % of control in experiment [1] of 49.9%. Moreover, the parasite % of control in experiment [1] was 10.9% (inactive). Also, the percent of negative control (+Dex) in experiment [2] was 66.5% (active). Besides, the z-score in experiment [2] is -3; in experiment [3], -0.335 (inactive); in experiment [4], -1.22 (inactive); in experiment [7] (setting [8]) it was -0.197 (inactive); in experiment [7] (setting [9]), -0.452. In addition, in experiment [5], the EGFP object count worked out at 3.5. In addition, the EGFP/DsRed ratio in experiment [5] was 0.146 (inactive). For the same compound, the fraction signal in experiment [6] is -0.016 (inactive).
Take `COc1cc(Nc2ncc3c(C)nc(-c4cccc(C(F)(F)F)c4)n3n2)cc(OC)c1OC`: the liver cell % of control in experiment [1] came out at 91.6%. The parasite % of control in experiment [1] was 120% (inactive). Besides, the percent of negative control (+Dex) in experiment [2] is 59.5% (inactive). Besides, the z-score in experiment [2] is -3.31; in experiment [3], 0.325 (inactive); in experiment [4] it was -0.389 (inactive); in experiment [7] (setting [8]), 1.04 (inactive); in experiment [7] (setting [9]) it was 0.168. Besides, in experiment [5], the EGFP object count stood at 11. Also, the EGFP/DsRed ratio in experiment [5] was 0.172 (inactive). Besides, the fraction signal in experiment [6] is 0.005 (inactive).
